Measurements: ChEMBL document CHEMBL1961873, “Compounds: GSK PKIS; Assays: Nanosyn kinase panel” (2012)

Assays:
[1] = molecular target: Serine/threonine-protein kinase pim-2 (Homo sapiens) (UniProt Q9P1W9); conditions: at 1 µM;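 note: each value is a mean of the inhibition measurements against the kinase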
[2] = molecular target: Serine/threonine-protein kinase pim-3 (Homo sapiens) (UniProt Q86V86); conditions: at 0.1 µM
[3] = molecular target: Serine/threonine-protein kinase pim-3 (Homo sapiens) (UniProt Q86V86); conditions: at 1 µM
[4] = molecular target: T1, MAP kinase-activated protein kinase 5 (Homo sapiens) (UniProt Q8IW41); conditions: at 0.1 µM
T1 sequence (whole entry): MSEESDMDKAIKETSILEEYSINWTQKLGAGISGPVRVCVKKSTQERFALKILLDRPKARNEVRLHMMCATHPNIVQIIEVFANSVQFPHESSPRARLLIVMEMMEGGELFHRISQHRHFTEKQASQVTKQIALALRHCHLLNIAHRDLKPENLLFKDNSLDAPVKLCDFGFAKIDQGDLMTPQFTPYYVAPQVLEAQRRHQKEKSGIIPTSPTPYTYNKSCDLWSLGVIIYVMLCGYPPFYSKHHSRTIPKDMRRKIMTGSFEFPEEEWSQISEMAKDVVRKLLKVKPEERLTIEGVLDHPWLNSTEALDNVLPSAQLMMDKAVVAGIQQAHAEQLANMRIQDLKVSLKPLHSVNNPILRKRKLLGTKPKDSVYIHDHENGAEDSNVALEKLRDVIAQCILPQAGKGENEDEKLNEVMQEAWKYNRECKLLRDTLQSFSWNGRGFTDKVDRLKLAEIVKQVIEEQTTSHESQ

[5] = molecular target: T1, MAP kinase-activated protein kinase 5 (Homo sapiens); conditions: at 1 µM
[6] = molecular target: Serine/threonine-protein kinase SIK1 (Homo sapiens) (UniProt P57059); conditions: at 0.1 µM
[7] = molecular target: Serine/threonine-protein kinase SIK1 (Homo sapiens) (UniProt P57059); conditions: at 1 µM
[8] = molecular target: Serine/threonine-protein kinase SIK2 (Homo sapiens) (UniProt Q9H0K1); conditions: at 0.1 µM
[9] = molecular target: Serine/threonine-protein kinase SIK2 (Homo sapiens) (UniProt Q9H0K1); conditions: at 1 µM
[10] = molecular target: T2, Serine/threonine-protein kinase TBK1 (Homo sapiens) (UniProt Q9UHD2); conditions: at 0.1 µM;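 note: values are the mean TBK1 inhibition, taken from the GSK PKIS screening data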
T2 sequence (whole entry): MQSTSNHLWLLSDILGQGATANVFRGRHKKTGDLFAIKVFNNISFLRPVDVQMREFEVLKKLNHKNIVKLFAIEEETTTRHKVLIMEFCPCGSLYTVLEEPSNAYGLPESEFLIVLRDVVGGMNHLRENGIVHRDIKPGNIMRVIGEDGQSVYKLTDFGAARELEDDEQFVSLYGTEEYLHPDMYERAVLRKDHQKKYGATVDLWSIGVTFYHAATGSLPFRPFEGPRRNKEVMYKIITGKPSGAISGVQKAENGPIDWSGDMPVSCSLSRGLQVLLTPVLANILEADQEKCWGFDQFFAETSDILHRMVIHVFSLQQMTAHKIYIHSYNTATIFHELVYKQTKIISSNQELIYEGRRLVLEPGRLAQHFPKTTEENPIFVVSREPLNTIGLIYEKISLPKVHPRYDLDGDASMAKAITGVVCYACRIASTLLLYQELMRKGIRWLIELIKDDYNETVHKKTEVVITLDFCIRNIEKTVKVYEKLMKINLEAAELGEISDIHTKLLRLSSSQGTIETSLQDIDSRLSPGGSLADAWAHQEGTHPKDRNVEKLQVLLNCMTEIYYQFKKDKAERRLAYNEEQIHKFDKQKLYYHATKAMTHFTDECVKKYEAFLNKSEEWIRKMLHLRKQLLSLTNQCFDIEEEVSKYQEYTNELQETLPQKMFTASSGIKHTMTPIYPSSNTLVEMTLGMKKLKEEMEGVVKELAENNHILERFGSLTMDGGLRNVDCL

Serine/threonine-protein kinase SIK1 (Homo sapiens), sequence (P57059 whole entry): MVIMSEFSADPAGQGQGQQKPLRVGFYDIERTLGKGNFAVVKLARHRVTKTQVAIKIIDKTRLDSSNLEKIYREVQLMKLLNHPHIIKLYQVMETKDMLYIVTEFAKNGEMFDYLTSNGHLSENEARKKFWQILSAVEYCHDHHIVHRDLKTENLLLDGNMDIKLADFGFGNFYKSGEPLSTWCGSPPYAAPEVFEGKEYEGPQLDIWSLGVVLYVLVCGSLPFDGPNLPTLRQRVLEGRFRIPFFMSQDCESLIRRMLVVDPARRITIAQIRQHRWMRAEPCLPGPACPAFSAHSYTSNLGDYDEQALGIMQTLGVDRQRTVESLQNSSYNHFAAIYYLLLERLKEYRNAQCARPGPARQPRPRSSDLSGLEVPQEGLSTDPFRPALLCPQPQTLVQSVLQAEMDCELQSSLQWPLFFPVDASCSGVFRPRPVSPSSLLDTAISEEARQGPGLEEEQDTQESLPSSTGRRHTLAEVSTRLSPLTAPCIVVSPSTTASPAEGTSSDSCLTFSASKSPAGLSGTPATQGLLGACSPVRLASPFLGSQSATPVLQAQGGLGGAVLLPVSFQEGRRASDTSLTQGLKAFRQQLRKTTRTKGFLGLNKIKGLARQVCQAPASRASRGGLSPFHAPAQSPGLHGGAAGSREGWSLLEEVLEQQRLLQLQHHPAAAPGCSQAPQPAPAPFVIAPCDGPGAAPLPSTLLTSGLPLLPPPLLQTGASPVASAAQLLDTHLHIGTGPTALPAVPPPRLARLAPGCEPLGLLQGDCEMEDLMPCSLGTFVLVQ
Serine/threonine-protein kinase pim-2 (Homo sapiens), sequence (Q9P1W9 whole entry, looked up): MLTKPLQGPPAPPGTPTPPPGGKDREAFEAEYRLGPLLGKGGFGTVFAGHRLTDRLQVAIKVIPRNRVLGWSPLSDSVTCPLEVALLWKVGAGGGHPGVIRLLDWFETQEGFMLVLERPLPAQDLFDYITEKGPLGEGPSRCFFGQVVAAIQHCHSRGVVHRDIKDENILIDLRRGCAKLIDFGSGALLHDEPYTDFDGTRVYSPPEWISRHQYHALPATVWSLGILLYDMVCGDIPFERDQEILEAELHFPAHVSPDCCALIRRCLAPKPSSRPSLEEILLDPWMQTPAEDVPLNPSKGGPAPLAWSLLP
Serine/threonine-protein kinase SIK2 (Homo sapiens), sequence (Q9H0K1 whole entry, looked up): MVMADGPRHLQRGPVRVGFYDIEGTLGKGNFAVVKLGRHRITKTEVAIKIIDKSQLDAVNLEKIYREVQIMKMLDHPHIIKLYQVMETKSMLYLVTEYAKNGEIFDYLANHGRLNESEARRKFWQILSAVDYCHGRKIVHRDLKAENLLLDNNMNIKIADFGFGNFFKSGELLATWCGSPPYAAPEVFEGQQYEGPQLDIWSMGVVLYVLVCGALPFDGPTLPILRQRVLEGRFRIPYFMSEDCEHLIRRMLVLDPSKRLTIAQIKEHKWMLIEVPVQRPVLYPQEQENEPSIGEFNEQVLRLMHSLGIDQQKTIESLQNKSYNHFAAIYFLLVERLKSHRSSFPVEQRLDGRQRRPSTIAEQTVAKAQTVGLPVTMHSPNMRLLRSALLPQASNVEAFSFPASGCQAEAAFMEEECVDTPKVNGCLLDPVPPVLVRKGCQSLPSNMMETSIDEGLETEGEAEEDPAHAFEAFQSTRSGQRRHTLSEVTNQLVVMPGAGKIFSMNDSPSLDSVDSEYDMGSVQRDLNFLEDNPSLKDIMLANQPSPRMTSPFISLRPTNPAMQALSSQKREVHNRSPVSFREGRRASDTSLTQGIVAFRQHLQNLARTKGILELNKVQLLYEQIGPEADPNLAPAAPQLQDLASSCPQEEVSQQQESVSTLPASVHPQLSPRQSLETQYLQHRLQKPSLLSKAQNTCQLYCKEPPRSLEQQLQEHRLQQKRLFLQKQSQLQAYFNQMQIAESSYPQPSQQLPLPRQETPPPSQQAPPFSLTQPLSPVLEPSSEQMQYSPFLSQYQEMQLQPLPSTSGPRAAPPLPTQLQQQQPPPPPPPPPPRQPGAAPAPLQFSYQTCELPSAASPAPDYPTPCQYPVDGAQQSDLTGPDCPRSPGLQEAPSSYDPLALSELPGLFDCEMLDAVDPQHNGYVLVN

SMILES | inhibition [1] [%] | inhibition [2] [%] | inhibition [3] [%] | inhibition [4] [%] | inhibition [5] [%] | inhibition [6] [%] | inhibition [7] [%] | inhibition [8] [%] | inhibition [9] [%] | inhibition [10] [%]
COc1ccc(-c2cc(-c3c[nH]nc3-c3ccccn3)ccn2)cc1 | 1.29 | 0.79 | 1.9 | 2.14 | 4.32 | 11.2 | 7.23 | 3.82 | 11.3 | 4.48
Fc1ccc(-c2nn3ccccc3c2-c2ccncc2)cc1 | -0.05 | -0.94 | -1.43 | 0.01 | -0.42 | 1.08 | 4.41 | 0 | 14.9 | 2.66
Cc1cccc(Nc2ncc(-c3ccccc3)o2)c1 | 0.42 | -0.05 | 1.97 | 1.69 | 0.97 | 3.47 | 12.8 | -1.34 | 9.41 | 2.6
Nc1ncc(-c2cccc(S(N)(=O)=O)c2)c2scc(-c3ccc(F)c(Cl)c3)c12 | 0.78 | 1.11 | 0.91 | 1.73 | 1.77 | 20.4 | 61 | 9.17 | 28.8 | 3.75
COc1ccc(-c2oc3ncnc(N)c3c2-c2ccc(NC(=O)Nc3cc(C(F)(F)F)ccc3F)cc2)cc1 | 1.06 | 0.37 | 5 | 2.58 | 4.28 | 6.56 | 14.4 | 11.9 | 10.7 | 1.47
CCn1c(-c2nonc2N)nc2c(C#CC(C)(C)O)ncc(OC3CCNCC3)c21 | 11.7 | 2.64 | 23.8 | 0.79 | 1.22 | 3.53 | 10.6 | 3.69 | 14.8 | 12.2
Fc1ccc(-c2cc(-c3c[nH]nc3-c3ccccn3)ccn2)cc1 | -1.45 | -0.42 | 1.85 | 2.19 | 4.27 | 3.49 | 8.52 | 7.67 | 8 | 0.43
CNC(=O)c1cncc(/C=C/c2ccccc2Cl)c1 | 0.04 | 3.4 | 5.1 | 0.27 | 1.73 | 2.02 | 25.6 | 2.24 | 8.3 | 0.45
Cc1cccc2c1NC(=O)/C2=N\Nc1ccc(S(N)(=O)=O)cc1 | 0.28 | -0.05 | -2.33 | 0.84 | -0.06 | 6.76 | 2.58 | 7.86 | 2.38 | 2.84
c1cc(-c2cnn3nc(N4CCOCC4)ccc23)nc(NC2CC2)n1 | 0.92 | -0.59 | 4.8 | 1.08 | 0.41 | 7.04 | 5.66 | 6.34 | 7.7 | 3.02
CC(C)(CO)CNC(=O)c1ccc2c(c1)/C(=N/Nc1ccc(S(N)(=O)=O)cc1)C(=O)N2 | 4.28 | 1.57 | 14.2 | -0.02 | -0.16 | 3.06 | 27.7 | -1.9 | 36 | 21.7
CC1=C(C(=O)Nc2cc(Cl)c3[nH]ncc3c2)C(c2ccc(C(F)(F)F)cc2)CC(=O)N1 (stereo not given) | -0.24 | -0.23 | -0.25 | 1.37 | 2.73 | 4.89 | 8.58 | 4.56 | 11.8 | 2.77
COc1ccc(CNC(=O)c2ccc(-c3cc(-c4nnc(C)o4)ccc3C)cc2)cc1 | 3.03 | 4.73 | 8.32 | 2.76 | 5.41 | 1.54 | 2.92 | 6.86 | 6.77 | 2.25
CS(=O)(=O)CCNCc1ccc(-c2ccc3ncnc(Nc4ccc(OCc5ccccc5)c(C(F)(F)F)c4)c3c2)o1 | 1.13 | -1.28 | -0.2 | 1.1 | 1.66 | 4.5 | 6.16 | 4.8 | 2.29 | 0.23
